Test results as given in PubChem BioAssay (NCATS).
Inconclusive results are not listed. Unmarked numbers belong to inactive results. The call rests on the fitted dose curve; in most records, active means well fitted inhibition curve with a large enough effect; inconclusive means small, poorly fitted or top-dose-only effect; inactive means flat fitted curve, though single readings scatter. Non-standard residues stand in square brackets, D forms with d. Residues, ends and D or L forms follow the SMILES beside them. Peptide text beside a SMILES is read from it. *: point of attachment. Sta = CC(C)C[C@H](N)[C@@H](O)CC(=O)O; Isovaleryl = CC(C)CC(=O)*

Experiment: qHTS to identify inhibitors of the type 1 interferon - major histocompatibility complex class I in skeletal muscle: primary screen against the NCATS Pharmaceutical Collection (AID 1347407);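 further: luminescence of HiBiT knocked into endogenous HLA-B as interferon-induced MHC class I level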
Settings: human skeletal muscle cells, IFN-b-induced MHC-I HiBiT luminescence, 24 h; series mostly up to 45.9 µM; activity change, negative = inhibition: at the top concentration
In short: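 Compounds […] were added to CRISPR-engineered HLA-B-HiBiT C25cl48 human myoblasts with 4.0 ng/ml IFN-beta. After 24 hrs at 37 C, cells were lysed and HiBiT luminescence measured.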
On the % scale 0 is the no-effect control and ±100 the full control effect.

Row | SMILES | activity change, negative = inhibition
1 | Nc1cccc2c1CN(C1CCC(=O)NC1=O)C2=O (configuration not stated) | -0.862%
2 | Cc1cccc(CN2CCN(C(c3ccccc3)c3ccc(Cl)cc3)CC2)c1 (configuration not stated) | -14.7%
3 | COc1cc2nc(N3CCN(C(=O)C4CCCO4)CC3)nc(N)c2cc1OC (configuration not stated) | -17.7%
4 | CC1Cc2ccccc2N1NC(=O)c1ccc(Cl)c(S(N)(=O)=O)c1 (configuration not stated) | -29.7%
5 | O=C(O)CCNC(=O)c1ccc(N=Nc2ccc(O)c(C(=O)O)c2)cc1 | -2.56%
6 | COC(=O)[C@H](Cc1ccccc1)NC(=O)[C@@H](N)CC(=O)O (H-Asp-Phe-OMe) | 4.02%
7 | CCCc1cc(=O)[nH]c(=S)[nH]1 | 1.21%
8 | COC1=C(OC)C(=O)C(CCCCCCCCCCO)=C(C)C1=O | -6.78%
9 | Cc1cc2cc3c(C)cc(=O)oc3c(C)c2o1 | -5.91%
10 | Cc1ccc(C(=O)c2cc(O)c(O)c([N+](=O)[O-])c2)cc1 | -26.3%
11 | O=C(NCCO[N+](=O)[O-])c1cccnc1 | -0.507%
12 | CCC[C@@H]1C[C@@H](C(=O)N[C@@H]([C@H]2O[C@H](SC)[C@H](O)[C@@H](O)[C@H]2O)[C@@H](C)O)N(C)C1 | -22.9%
13 | NC(=O)Cc1cccc(C(=O)c2ccccc2)c1N | -0.653%
14 | Nc1ccc(S(N)(=O)=O)cc1 | -2.22%
15 | Cc1c(C(=O)NN2CCCCC2)nn(-c2ccc(Cl)cc2Cl)c1-c1ccc(Cl)cc1 | -6.97%
16 | COCCCN1CCC(NC(=O)c2cc(Cl)c(N)c3c2OCC3)CC1 | -12.6%

Row | SMILES | activity change, negative = inhibition
17 | CS(=O)(=O)OCCCCOS(C)(=O)=O | 6.76%
18 | O=C(O)c1cc(=O)c2c(OCC(O)COc3cccc4oc(C(=O)O)cc(=O)c34)cccc2o1 | 8.32%
19 | CCCCN(CCCC)CCC(O)c1cc2c(Cl)cc(Cl)cc2c2cc(C(F)(F)F)ccc12 (configuration not stated) | -22.1%
20 | Cc1cc(=O)c2c(O)c3c(O)cc(=O)c4c3c3c(cc(O)c1c23)C(C)(C)C=4O | -17.9% [at 19 µM]
21 | c1ccc2[nH]c(-c3cscn3)nc2c1 | -11.4%
22 | NS(=O)(=O)c1cc(C(=O)O)c(NCc2ccco2)cc1Cl | 2.68%
23 | NNc1nncc2ccccc12 | 0.358% [at 19 µM]
24 | CCCCc1ccc2nc(NC(=O)OC)[nH]c2c1 | -23.8%
25 | CC(C)CC(=O)N[C@H](C(=O)N[C@H](C(=O)N[C@@H](CC(C)C)[C@@H](O)CC(=O)N[C@@H](C)C(=O)N[C@@H](CC(C)C)[C@@H](O)CC(=O)O)C(C)C)C(C)C (Isovaleryl-VV[Sta]A[Sta]-OH) | 0.489%
26 | CC(C)[C@H](N)C(=O)OCCOCn1cnc2c(=O)[nH]c(N)nc21 | 14.9%
27 | COC(=O)N[C@H](C(=O)N[C@@H](Cc1ccccc1)[C@@H](O)CN(Cc1ccc(-c2ccccn2)cc1)NC(=O)[C@@H](NC(=O)OC)C(C)(C)C)C(C)(C)C | -11.6%
28 | N=C(N=C(N)N)N1CCOCC1 | -2.19%
29 | CCN(CC)CCOc1ccc(Cc2ccccc2)cc1 | 0.294%
30 | CC(C)c1ccc2oc3nc(N)c(C(=O)O)cc3c(=O)c2c1 | 0.589%
31 | CC1=C(C(=O)O)N2C(=O)[C@@H](NC(=O)[C@H](N)C3=CCC=CC3)[C@H]2SC1 | -3.86%
32 | O=C(NC(Cc1cc(=O)[nH]c2ccccc12)C(=O)O)c1ccc(Cl)cc1 (configuration not stated) | 2.68%
